In ChEMBL document CHEMBL1201862, “PubChem BioAssay data set” (2004):
Out of some 400,000 compounds screened, about 2,100 (0.53%) were called active. Inconclusive results (about 14%) are left out. This is one part of a sample in which actives are shown more often than they occur. How the calls were made is not given here.

Target: Ataxin-2 (Homo sapiens) (UniProt Q99700)
Test: qHTS for Inhibitors of ATXN expression.
Format: functional

Chain of Ataxin-2 (Homo sapiens) (Q99700 whole entry): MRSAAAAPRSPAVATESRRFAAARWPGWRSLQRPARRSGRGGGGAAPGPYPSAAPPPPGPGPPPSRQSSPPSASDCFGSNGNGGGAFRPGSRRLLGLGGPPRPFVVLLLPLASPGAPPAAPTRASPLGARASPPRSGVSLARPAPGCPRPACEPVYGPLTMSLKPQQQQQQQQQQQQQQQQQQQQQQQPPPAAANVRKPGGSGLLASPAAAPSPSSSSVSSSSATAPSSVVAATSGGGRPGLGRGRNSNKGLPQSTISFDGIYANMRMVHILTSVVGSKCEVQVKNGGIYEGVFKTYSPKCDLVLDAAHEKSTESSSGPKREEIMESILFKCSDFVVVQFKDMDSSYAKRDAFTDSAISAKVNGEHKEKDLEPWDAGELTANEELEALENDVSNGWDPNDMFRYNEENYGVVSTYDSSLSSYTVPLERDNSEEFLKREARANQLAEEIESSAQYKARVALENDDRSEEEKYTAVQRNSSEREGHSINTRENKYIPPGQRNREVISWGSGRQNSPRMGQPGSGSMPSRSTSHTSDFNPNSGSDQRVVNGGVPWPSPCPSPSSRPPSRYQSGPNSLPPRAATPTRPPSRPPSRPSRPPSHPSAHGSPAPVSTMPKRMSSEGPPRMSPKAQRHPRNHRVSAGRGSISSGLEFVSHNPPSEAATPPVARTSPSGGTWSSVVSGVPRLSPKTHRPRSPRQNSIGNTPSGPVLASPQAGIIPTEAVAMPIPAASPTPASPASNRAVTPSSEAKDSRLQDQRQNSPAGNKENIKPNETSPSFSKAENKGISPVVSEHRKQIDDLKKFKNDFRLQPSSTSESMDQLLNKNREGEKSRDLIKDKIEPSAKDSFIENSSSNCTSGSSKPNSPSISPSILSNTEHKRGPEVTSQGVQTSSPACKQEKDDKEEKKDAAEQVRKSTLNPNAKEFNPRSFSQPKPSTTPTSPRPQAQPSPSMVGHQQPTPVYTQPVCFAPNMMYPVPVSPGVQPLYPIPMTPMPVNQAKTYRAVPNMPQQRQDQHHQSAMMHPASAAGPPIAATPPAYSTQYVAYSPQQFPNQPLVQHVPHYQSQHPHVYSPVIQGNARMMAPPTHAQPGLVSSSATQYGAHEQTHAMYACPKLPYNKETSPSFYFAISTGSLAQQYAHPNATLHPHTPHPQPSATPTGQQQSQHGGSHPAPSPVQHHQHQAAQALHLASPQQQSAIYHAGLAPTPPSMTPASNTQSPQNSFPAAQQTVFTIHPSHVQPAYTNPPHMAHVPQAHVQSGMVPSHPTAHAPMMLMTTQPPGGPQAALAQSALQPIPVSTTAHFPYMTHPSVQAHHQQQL

| Structure (SMILES) | Potency |
| --- | --- |
| CCOC(=O)C1CCN(C(=O)C(C)Oc2ccc(Br)cc2)CC1 (configuration not stated) | inactive |
| CC(=O)Nc1nc2n(n1)C(c1ccc(F)cc1)C=C(c1ccccc1)N2 (configuration not stated) | inactive |
| CC(C)(C)c1ccc2c(c1)OC(C(=O)N/N=C\c1ccncc1)CO2 (configuration not stated) | inactive |
| COCc1cc(C)nc2sc(C(=O)Nc3cccc(OC)c3)c(N)c12 | inactive |
| CCN(CC)CCNC(=O)CSc1c2c(nc3cc(Cl)ccc13)CCCC2 | 35.5 µM (active) |
| O=Cc1cn(CC(=O)N2CCc3ccccc32)c2ccccc12 | inactive |
| O=c1oc2ccccc2cc1-c1nc(-c2cccs2)cs1 | inactive |
| NC(c1csc(Nc2ccc(C(=O)c3ccccc3)cc2)n1)C1CCCCC1 (configuration not stated) | 31.6 µM (active) |
| COc1ccc(S(=O)(=O)N2CCN(C(=O)c3cc4c(s3)CCCC4)CC2)cc1 | inactive |
| COc1ccc(-c2cc(C(F)(F)F)n3nc(C(=O)NCCN4CCOCC4)cc3n2)cc1 | inactive |
| CCN1C(=O)c2cccc3c(S(=O)(=O)NCc4cccnc4)ccc1c23 | inactive |
| Cc1ccc(NC(=O)C2CCN(C(=O)c3ccco3)CC2)cc1 | inactive |
| COc1ccc(OC)c(-c2noc(CSc3nnc(Cc4ccccc4)n3-c3cccc(C)c3)n2)c1 | 22.4 µM (active) |
| CCOc1ccccc1N(CC)C(=O)Cn1ncc2c1-c1ccccc1OC2 | 39.8 µM (active) |
| COc1ccc(NC(=O)c2ccc(S(=O)(=O)C(F)F)cc2)c(OC)c1 | inactive |
| O=C(O)c1cccc(Nc2nc(-c3cc4ccccc4oc3=O)cs2)c1 | inactive |
| CCCn1/c(=N\C(C)=O)c(C(=O)OCC)cc2c(=O)n3ccccc3nc21 | inactive |
| Cc1ccc(C(=O)NNC(=O)COC(=O)COc2ccccc2C#N)cc1 | inactive |
| CCCCCCc1cc2cc(S(=O)(=O)c3ccc(Cl)cc3)c(=O)oc2cc1O | inactive |
| CC(C)N1CC(C(=O)Nc2cccc([N+](=O)[O-])c2)CC1=O (configuration not stated) | inactive |
| O=C(NOC(=O)c1c(F)cccc1Cl)c1ccc(Cl)c(Cl)c1 | inactive |
| COC(=O)CSc1nc(N)c2c3c(sc2n1)C(c1ccccc1)SC(c1ccccc1)C3 (configuration not stated) | 35.5 µM (active) |
| Oc1ccc(-c2cnc3ccccc3n2)cc1 | inactive |
| CCN1CCN(c2cc(C)c3cc(NC(=O)CCC(=O)Nc4ccc(OC)cc4OC)ccc3n2)CC1 | inactive |
| O=C(O)c1c2c(nc3ccccc13)/C(=C/c1ccc(O)cc1)CC2 | inactive |

| Structure (SMILES) | Potency |
| --- | --- |
| CCOC(=O)C1=CN(CC2CCCO2)C=C(C(=O)OCC)C1c1ccccc1C(F)(F)F (configuration not stated) | inactive |
| COCCN(CCOC)c1cc(C)c(C#N)c2nc3ccccc3n12 | inactive |
| O=C1OC(c2ccc3ccccc3c2O)(c2ccc3ccccc3c2O)c2ccccc21 | 17.8 µM (active) |
| CCN(CC)CC(C)CNC(=O)c1cc(-c2ccc(Br)s2)nc2ccccc12 (configuration not stated) | 14.1 µM (active) |
| c1ccc(COc2ccccc2CNC23CC4CC(CC(C4)C2)C3)cc1 | 20 µM (active) |
| O=C(/C=C/Nc1ccccc1Oc1ccccc1)c1ccco1 | inactive |
| COc1ccc(/C=C/CN2CCN(CC(C)C)C(CCO)C2)cc1 (configuration not stated) | inactive |
| CCOc1ccccc1NC(=O)C1CCC(CNc2c(N3CCCCC3)c(=O)c2=O)CC1 (configuration not stated) | inactive |
| Cc1nn(C)c(C)c1CCC(=O)N1CCCC(Nc2ccc(C(C)C)cc2)C1 (configuration not stated) | 39.8 µM (active) |
| O=C(NCc1ccco1)c1cc2ccc(O)cc2oc1=O | inactive |
| CCCCN(C)C(=O)c1ccc2c(c1)N(Cc1cccc(F)c1)C(=O)c1ccccc1S2 | 25.1 µM (active) |
| COc1ccc([C@H]2C[C@@H](O)[C@H](n3cc(COC(=O)c4ccccc4)nn3)CN2CC2CCCCC2)cc1 | 28.2 µM (active) |
| O=C(CSc1ncccn1)N1CCc2ccccc2C1 | inactive |
| COc1cc2nc(/C=C/c3ccc(N(C)C)cc3)sc2cc1SC | inactive |
| Cc1cc2nc(-c3cccnc3O)[nH]c2cc1C | inactive |
| CC(=O)OCCCCCCCCCCC[N+]1(C)CCCCC1 | inactive |
| Cc1ccc(Cn2cccc(-c3nc4ccccc4s3)c2=O)cc1 | inactive |
| CCCn1c(SCc2nc(-c3ccccc3C)no2)nnc1-c1ccc(Cl)cc1 | 39.8 µM (active) |
| N#Cc1ccccc1Cn1cc(/C=N/Nc2ccc([N+](=O)[O-])cn2)c2ccccc21 | inactive |
| COc1cc(/C=N/NC(=O)CCC(=O)Nc2ccc(F)cc2)ccc1O | inactive |
| Cc1cc2cc(C#N)c(NCCN=C(S)NCCCN3CCOCC3)nc2cc1C | inactive |
| O=C(CCCn1c2ccccc2c(=O)c2ccccc21)Nc1cccc(Cl)c1 | inactive |
| O=Cc1ccc(N2N=C(c3ccccc3)CC2c2ccccc2)cc1 (configuration not stated) | inactive |
| O=C(Nc1ccccc1F)C(=Cc1sc(N2CCOCC2)nc1-c1ccccc1)C(=O)Nc1ccccc1F | inactive |
| COc1ccccc1N1CCN(c2nc(CNC(=O)c3ccc4c(c3)OCO4)nc3ccccc23)CC1 | 28.2 µM (active) |

| Structure (SMILES) | Potency |
| --- | --- |
| O=C(O)/C=C/C(=O)NNc1ccc([N+](=O)[O-])cc1 | 13.4 µM (active) |
| O=C(c1nc2n(n1)C(c1ccc(Cl)cc1)C=C(c1ccccc1)N2)N1CCOCC1 (configuration not stated) | inactive |
| C/C(=N\Nc1nc2ccccc2[nH]1)c1ccc(Cl)s1 | inactive |
| Cc1cccnc1Nc1nc(-c2ccccn2)cs1 | 0.794 µM (active) |
| Cc1ccc(CNCc2c(C(=O)O)n(Cc3ccc(C)cc3)c3cc(C)ccc23)cc1 | 22.4 µM (active) |
| C=CC[C@@H](CC(=O)N(CCO)Cc1ccccc1)C(=O)N[C@H](COC(=O)[C@@H](CC=C)CC(=O)OC(C)(C)C)c1ccccc1 | 31.6 µM (active) |
| CCN(CC)c1ccc(C=C(c2nnnn2-c2ccccc2)c2nnnn2-c2ccccc2)cc1 | inactive |
| COc1ccc(CN([C@H](CO)CC(C)C)S(=O)(=O)N(Cc2ccccc2)[C@H](CO)CC(C)C)cc1 | 39.8 µM (active) |
| Nc1c(C(=O)N/N=C/c2ccc(F)cc2)oc2nc(-c3ccccc3)cc(-c3ccco3)c12 | inactive |
| CCCSc1nnc(NC(=O)c2sc3nc(-c4cccs4)ccc3c2N)s1 | inactive |
| Cc1nc(NC(=O)CSc2nnc(C3CC3)n2C)sc1C | inactive |
| O=S(=O)(Nc1nccs1)c1ccc(F)cc1 | inactive |
| O=C(c1ccc(-n2c(SCc3cc(F)ccc3F)nc3ccccc3c2=O)cc1)N1CCOCC1 | inactive |
| CC(Oc1ccccc1Cl)C(=O)N(Cc1cccs1)C1CCS(=O)(=O)C1 (configuration not stated) | inactive |
| O=c1[nH]cc(/N=C/c2cc(Cl)cc(Cl)c2O)c(=O)[nH]1 | inactive |
| O=C(CCCCCn1c(=S)[nH]c2ccc(N3CCOCC3)cc2c1=O)NCc1cccc(Cl)c1 | inactive |
| Cc1nn2c(-c3ccc(F)cc3)ccnc2c1Cl | inactive |
| Cc1n[nH]c(C)c1S(=O)(=O)N(CC(=O)NC(C)c1ccccc1)c1ccc(C(C)C)cc1 (configuration not stated) | 35.5 µM (active) |
| COc1ccccc1N1CCN(C2CCCN(C(=O)c3csc(C)n3)C2)CC1 (configuration not stated) | inactive |
| N#CC1=C(N)Oc2cc(N)ccc2C1c1ccccc1F (configuration not stated) | inactive |
| O=C1c2cccc3c([N+](=O)[O-])ccc(c23)C(=O)N1Cc1cccnc1 | inactive |
| C=C1C(=O)OC2CC1C(O)CC(C)=CCCC(C)=CC(O)CC2C (configuration not stated) | 15 µM (active) |
| Cn1nc(-c2ccccc2)c2nc3ccccc3nc21 | inactive |
| C=C(C(=O)c1ccccc1)C(C)CC(=O)c1ccccc1 (configuration not stated) | 15.8 µM (active) |
| COc1ccc(C)cc1NC(=O)c1cc(-c2ccccc2)nc2c1cnn2C(C)C | inactive |

| Structure (SMILES) | Potency |
| --- | --- |
| Nc1ccc(-c2c3ccccc3nc3ccccc23)cc1 | inactive |
| Cc1cccn2c(=O)c3cc(C#N)c(=O)n(Cc4cccnc4)c3nc12 | inactive |
| O=C(/C=C/c1cccc(Cl)c1)OCC(=O)c1ccc[nH]1 | inactive |
| C=C1c2ccccc2N=C(S)N1Cc1ccc2c(c1)OCO2 | inactive |
| Cc1ccc(NC(=O)COC(=O)c2c[nH]c3ccccc23)cc1C | inactive |
| Cc1ccc(S(=O)(=O)Nc2ccc3c(c2)CC(=O)N([C@H](C)CO)C[C@H](C)[C@H](CN(C)Cc2ccc4c(c2)OCO4)O3)cc1 | 35.5 µM (active) |
| COc1ccc(-c2c(C#N)c(N)nc3sc(C(=O)c4ccccc4)c(N)c23)cc1 | inactive |
| CCCN(CCC)C(=O)CSc1c2c(nc3ccc(Cl)cc13)CCCC2 | 39.8 µM (active) |
| CC(=O)Nc1ccc(S(=O)(=O)N2CCN(C(=O)C3COc4ccccc4O3)CC2)cc1 (configuration not stated) | inactive |
| COc1ccc(/C=N/n2c(C)nc3sc(C)c(C)c3c2=O)cc1 | inactive |
| O=C(Nc1ccc(Nc2ccncc2)cc1)c1ccc(Nc2ccnc3ccc([N+](=O)[O-])cc23)cc1[N+](=O)[O-] | 39.8 µM (active) |
| CC(=O)Oc1c(Cl)cc(Cl)cc1/C=C/c1ccc2ccccc2n1 | inactive |
| N#Cc1c(Cl)nc(-c2ccncc2)nc1-c1ccccc1 | inactive |
| Cc1ccc2c(Cl)cc(Cl)c(OCC(=O)OCC(=O)Nc3ccc(C#N)cc3)c2n1 | inactive |
| CCc1nc2ccc(C(=O)NCc3ccccc3OC)cn2c1N(C)Cc1ccc(OC)cc1 | 17.8 µM (active) |
| CCn1nc(NC(C)=O)c2cc3ccc(C)cc3nc21 | inactive |
| CCC(/C=C1\Sc2ccc(OC)cc2N1CCO)=C\c1sc2ccc(OC)cc2[n+]1CCO | 17.8 µM (active) |
| COc1ccc(/C=C2\SC(=S)N(CCCC(=O)Nc3cc(C)on3)C2=O)cc1OC | inactive |
| CC1CC(C)CN(CC(=O)N2CCOCC2)C1 (configuration not stated) | inactive |
| COc1ccc(-c2cc(C(=O)NC3=NCCS3)c3ccccc3n2)cc1OC | inactive |
| CCCn1c(=N)c(C(=O)NCc2cccnc2)cc2c(=O)n3cc(C)ccc3nc21 | inactive |
| Cc1cccc(C2=NN(c3ccc(Br)cc3)[C@@H](C(=O)N3CCOC3=O)[C@@H]2c2ccccc2)c1 | inactive |
